± gives the standard deviation of the averaged measurements.

The first experiment deals with IL-6-GFP PC-9GR. Kind of experiment: cell viability (CCK-8 OD) relative to DMSO control (fraction of control); higher = more viable cells. Particulars: compound concentration: 10 uM; treatment time: 48 h. Put shortly:
(§1)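 In 96-well plates, 3000 cells/well of PC-9 or PC-9GR lung cancer cells with lentiviral IL-6-GFP overexpression received each compound of a purchased 510-compound library at a final 10 μM for 48 h. Viability, measured by CCK-8 absorbance, is each well's optical density relative to the vehicle control well. Data come from two independent replicates.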
Consider `Cc1ccc(NC(=O)c2ccc(CN3CCN(C)CC3)cc2)cc1Nc1nc(-c2cccnc2)cs1` [Masitinib (AB1010)], for which the cell viability stood at 0.268 ± 0.05. `COc1ccc2c(c1)c(CC(=O)O)c(C)n2C(=O)c1ccc(Cl)cc1` [Indomethacin] gave a cell viability of 0.478 ± 0.33. `CC(Oc1cc(-c2cnn(C3CCNCC3)c2)cnc1N)c1c(Cl)ccc(F)c1Cl` (stereo not drawn) gave a cell viability of 0.43 ± 0.21. Same read-out and setting: the figure for `CS(=O)(=O)CCNCc1ccc(-c2ccc3ncnc(Nc4ccc(OCc5cccc(F)c5)c(Cl)c4)c3c2)o1.Cc1ccc(S(=O)(=O)O)cc1.Cc1ccc(S(=O)(=O)O)cc1` is 1.18 ± 0.056.

Molecule `N.N.O=C([O-])C1(C(=O)[O-])CCC1.[Pt+2]` [Carboplatin] displayed a cell viability of 1.19 ± 0.012. Same read-out and setting: the figure for `O=C(c1ccc(OCCN2CCCCC2)cc1)c1c(-c2ccc(O)cc2)sc2cc(O)ccc12` [Raloxifene] is 0.849 ± 0.1; for `NC(=O)Cc1cccc(C(=O)c2ccccc2)c1N` [Nepafenac] it is 1.07 ± 0.029. Still for that read-out and setting: the figure for `CC1CC2C3CCC4=CC(=O)C=CC4(C)C3(F)C(O)CC2(C)C1(O)C(=O)COP(=O)([O-])[O-].[Na+].[Na+]` (stereo not drawn) [Dexamethasone Sodium Phosphate] is 1.22 ± 0.16. The same measure, in the same setting: with `Cc1c(Cl)cccc1Nc1ccccc1C(=O)O` [Tolfenamic Acid] the figure was 1.39 ± 0.44.

For another experiment, the system named is IL-6-GFP PC-9. The description is as above. The note with it: compound concentration: 10 uM; treatment time: 48 h. Put shortly:
as §1
In turn, `CCS(=O)(=O)N1CC(CC#N)(n2cc(-c3ncnc4[nH]ccc34)cn2)C1.O=P(O)(O)O` [Baricitinib phosphate] came in with a cell viability of 1.0937 ± 7.8e-05. Same read-out and setting: the figure for `Cc1nc2ccc(CN(C)c3ccc(C(=O)NC(CCC(=O)O)C(=O)O)s3)cc2c(=O)[nH]1` (stereo not drawn) [Raltitrexed] is 0.506 ± 0.17; for `CC(=O)OC1CCC2(C)C(=CCC3C2CCC2(C)C(c4cccnc4)=CCC32)C1` (stereo not drawn) [Abiraterone Acetate] it is 0.929 ± 0.21. Same read-out and setting: with `CNNCc1ccc(C(=O)NC(C)C)cc1.Cl` [Procarbazine HCl] the figure was 1.17 ± 0.042; with `COC(=O)c1cc(OC)c2c(c1-c1c(CO)cc(OC)c3c1OCO3)OCO2` [Bicyclol], 0.934 ± 0.097. `CCC1(O)CC2CN(CCc3c([nH]c4ccccc34)C(C(=O)OC)(c3cc4c(cc3OC)N(C)C3C(O)(C(=O)OC)C(OC(C)=O)C5(CC)C=CCN6CCC43C65)C2)C1.O=S(=O)(O)O` (stereo not drawn) [Vinblastine sulfate] came in with a cell viability of 0.655 ± 0.084. Still for that read-out and setting: the figure for `Cn1c(=O)cc(N2CCCC(N)C2)n(Cc2cc(F)ccc2C#N)c1=O` (stereo not drawn) [Trelagliptin] is 1.33 ± 0.49; for `CC(=O)[N-]S(=O)(=O)c1ccc(N)cc1.[Na+]` [Sulfacetamide Sodium] it is 1.1 ± 0.014. The same measure, in the same setting: the figure for `COC(c1ccccc1)(c1ccccc1)C(Oc1nc(C)cc(C)n1)C(=O)O` (stereo not drawn) [Ambrisentan] is 1.25 ± 0.37; for `COc1cccc2c1C(=O)c1c(O)c3c(c(O)c1C2=O)CC(O)(C(=O)CO)CC3OC1CC(N)C(O)C(C)O1.Cl` (stereo not drawn) [Doxorubicin (Adriamycin) HCl] it is 0.136 ± 0.03; for `Nc1nc(=O)c2c(CCc3ccc(C(=O)NC(CCC(=O)[O-])C(=O)[O-])cc3)c[nH]c2[nH]1.[Na+].[Na+]` (stereo not drawn) [Pemetrexed] it is 0.635 ± 0.1.

Turning to `COc1ccc2c(c1)nc(S(=O)Cc1ncc(C)c(OC)c1C)[n]2[Na]` (stereo not drawn) [Esomeprazole sodium], the cell viability worked out at 0.939 ± 0.16.

With `CS(=O)(=O)n1cc2c(n1)CN(C1COC(c3cc(F)ccc3F)C(N)C1)C2` (stereo not drawn) [Omarigliptin (MK-3102)], the cell viability stood at 1.02 ± 0.25. Same read-out and setting: the figure for `N#CC1CC2CC2N1C(=O)C(N)C12CC3CC(CC(O)(C3)C1)C2.O` (stereo not drawn) [Saxagliptin hydrate] is 1.14 ± 0.091.

Molecule `CC1(C)OC2CC3C4CCC5=CC(=O)C=CC5(C)C4(F)C(O)CC3(C)C2(C(=O)CO)O1` (stereo not drawn) [Triamcinolone Acetonide] displayed a cell viability of 0.9016 ± 0.0065. In the case of `CN(C)CCOC(c1ccc(Cl)cc1)c1ccccn1.O=C(O)/C=C\C(=O)O` (stereo not drawn) [CarbinoxaMine Maleate], the cell viability amounted to 1.07 ± 0.066. On the same count and under the same terms, the figure for `Cc1cn(-c2cc(NC(=O)c3ccc(C)c(Nc4nccc(-c5cnccn5)n4)c3)cc(C(F)(F)F)c2)cn1` [Radotinib] is 1.1 ± 0.038. The same measure, in the same setting: the figure for `CCCCC(CC)CN1CN(CC(CC)CCCC)CC(C)(N)C1` (stereo not drawn) [Hexetidine] is 1.15 ± 0.07. Molecule `C=CC1=C(C)c2cc3nc(cc4[nH]c(cc5[nH]c(cc1n2)c(C)c5C=C)c(C)c4CCC(=O)O)C(CCC(=O)O)=C3C` [Protoporphyrin IX] registered a cell viability of 0.995 ± 0.17. The same measure, in the same setting: with `O=NN(CCCl)C(=O)NC1CCCCC1` [Lomustine] the figure was 0.9506 ± 0.0079; with `O=C(/C=C/C=C/c1ccc2c(c1)OCO2)N1CCCCC1` [Piperine], 1.47 ± 0.33; with `N#Cc1ccc(C2CCCc3cncn32)cc1` (stereo not drawn) [Fadrozole], 1.18 ± 0.074.

In turn, `O=C(O)CCc1nc(-c2ccccc2)c(-c2ccccc2)o1` [Oxaprozin] registered a cell viability of 0.543 ± 0.2. Turning to `CCc1cc2c(cc1N1CCC(N3CCOCC3)CC1)C(C)(C)c1[nH]c3cc(C#N)ccc3c1C2=O`, the cell viability is 0.584 ± 0.18.

Molecule `NC(CO)(CO)CO` [Trometamol] returned a cell viability of 1.09 ± 0.061. `CO/N=C(\C(=O)NC1C(=O)N2C(C(=O)OCOC(=O)C(C)(C)C)=C(C)CSC12)c1csc(N)n1.Cl` (stereo not drawn) [Cefetamet pivoxil hydrochloride] came in with a cell viability of 1.14 ± 0.056. Turning to `C/C=C(/C)C(=O)OC1C(OC(C)=O)C2(CO)C(O)CC3(C)C(=CCC4C5(C)CCC(OC6OC(C(=O)O)C(OC7OC(CO)C(O)C(O)C7O)C(O)C6OC6OC(CO)C(O)C(O)C6O)C(C)(CO)C5CCC43C)C2CC1(C)C` (stereo not drawn) [Escin], the cell viability amounted to 1.14 ± 0.22. Still for that read-out and setting: the figure for `CC(C(=O)O)c1ccc(CC2CCCC2=O)cc1` (stereo not drawn) [Loxoprofen] is 1.29 ± 0.05; for `Cc1c(O)c(C)c2c(c1O)C(=O)CC(c1ccc(O)cc1)O2` (stereo not drawn) [Farrerol] it is 1.05 ± 0.037; for `O=c1ccc2ccc(O)c(O)c2o1` [Daphnetin] it is 1.17 ± 0.18.

The molecule `Cc1ccc(NC(=O)c2ccc(CN3CCN(C)CC3)cc2)cc1Nc1nc(-c2cccnc2)cs1` [Masitinib (AB1010)] showed a cell viability of 0.366 ± 0.26. Same read-out and setting: the figure for `COc1ccc2c(c1)c(CC(=O)O)c(C)n2C(=O)c1ccc(Cl)cc1` [Indomethacin] is 1.03 ± 0.027; for `CC(Oc1cc(-c2cnn(C3CCNCC3)c2)cnc1N)c1c(Cl)ccc(F)c1Cl` (stereo not drawn) it is 0.529 ± 0.15. Still for that read-out and setting: the figure for `CS(=O)(=O)CCNCc1ccc(-c2ccc3ncnc(Nc4ccc(OCc5cccc(F)c5)c(Cl)c4)c3c2)o1.Cc1ccc(S(=O)(=O)O)cc1.Cc1ccc(S(=O)(=O)O)cc1` is 0.708 ± 0.033; for `N.N.O=C([O-])C1(C(=O)[O-])CCC1.[Pt+2]` [Carboplatin] it is 1.12 ± 0.074.

For `O=C(c1ccc(OCCN2CCCCC2)cc1)c1c(-c2ccc(O)cc2)sc2cc(O)ccc12` [Raloxifene], the cell viability was 1.08 ± 0.11. As to `NC(=O)Cc1cccc(C(=O)c2ccccc2)c1N` [Nepafenac], the cell viability was 0.958 ± 0.1. Consider `CC1CC2C3CCC4=CC(=O)C=CC4(C)C3(F)C(O)CC2(C)C1(O)C(=O)COP(=O)([O-])[O-].[Na+].[Na+]` (stereo not drawn) [Dexamethasone Sodium Phosphate], for which the cell viability worked out at 0.831 ± 0.039.

Turning to `Cc1c(Cl)cccc1Nc1ccccc1C(=O)O` [Tolfenamic Acid], the cell viability amounted to 1.18 ± 0.046.

Source of the values: the supplement of paper PMC8866396.
